High-throughput results as filed in PubChem BioAssay.
ELG1 DNA repair = blocks ELG1-dependent DNA repair in HEK293T cells. Potency, µM (series often up to 46.1 µM), for inactives: top-dose activity change, negative = inhibition, most hits filed as inhibitors. HEK293T ELG1-luciferase reporter, luminescence, 16 h; DNA damage induced by 5-fluorouridine. actives 2.3% (n = 330,000); note: potency is the fitted concentration of half-maximal effect; nearly all actives have a fitted effect of over 55% in size
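Step one: seed 2,000 cells per well. Step two: pin-transfer compound or DMSO alongside 5-fluorouridine. Step three: incubate 16 hr, 37 °C, 5% CO2. Step four: add ONE-Glo, wait 30 min, read luminescence.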
RORgamma inh = ROR gamma (mouse) transcription inhibition; P51450; Drosophila S2 Gal4-RORgamma UAS-luciferase reporter, 20 h; Potency, µM (doses to about 53.6 µM), for the others: at the highest dose activity change, negative = inhibition, usual class: inhibitors; actives 5.4% (n = 310,000); AID 2551; note: potency is the fitted concentration of half-maximal effect; nearly all actives have a fitted effect of over 60% in size
Target sequence (P51450 whole entry, looked up, the tested form may be a part): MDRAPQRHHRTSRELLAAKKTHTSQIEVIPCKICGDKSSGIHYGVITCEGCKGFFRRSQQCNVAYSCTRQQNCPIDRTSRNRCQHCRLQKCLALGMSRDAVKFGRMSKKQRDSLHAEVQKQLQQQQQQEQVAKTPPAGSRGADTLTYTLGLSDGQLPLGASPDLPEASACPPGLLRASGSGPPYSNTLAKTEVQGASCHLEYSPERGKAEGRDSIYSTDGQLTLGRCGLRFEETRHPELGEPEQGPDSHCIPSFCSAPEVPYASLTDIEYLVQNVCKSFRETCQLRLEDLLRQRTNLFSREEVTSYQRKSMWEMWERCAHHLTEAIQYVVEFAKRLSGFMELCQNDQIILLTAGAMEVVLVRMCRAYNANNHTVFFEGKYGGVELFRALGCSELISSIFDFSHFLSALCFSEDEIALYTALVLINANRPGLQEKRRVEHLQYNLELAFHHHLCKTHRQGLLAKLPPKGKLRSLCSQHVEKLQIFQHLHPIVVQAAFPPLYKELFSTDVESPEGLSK
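Luciferase reporter read in Schneider cells carrying Gal4-RORγ (mouse) and UAS-Photinus luciferase; cells given compound 1 h before 700 uM copper sulfate induction, then incubated 20 h at ambient temperature.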
IL-1B inflam inh = inflammasome signaling inhibition, IL-1 beta readout. AID 743279. actives 4.7% (n = 360,000). activity change, % at 57.5 µM. THP-1 LPS/ATP IL-1B secretion, AlphaLISA, 16 h; active compounds read low; in the data active = activity change below about -50%; inconclusive = mostly about -30% to -49%
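Secreted IL-1B measured by AlphaLISA bead assay after 16 h compound exposure of THP-1 cells; compounds (final up to 57.5 uM) added 1 h before LPS (250 ng/mL) and ATP (1.25 mM) stimulation; lower signal means less secretion.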
DT40 TDP1 no CPT = qHTS for Inhibitors of human tyrosyl-DNA phosphodiesterase 1 (TDP1): qHTS in cells in absence of CPT. DT40 Tdp1-/- hTDP1 cells, no CPT, ATP luminescence, 48 h. Potency, µM (highest dose often 46.2 µM), inactives show top-dose activity change, negative = growth inhibition, actives largely listed as inhibitors. actives 15% (n = 420,000); note: potency is the fitted concentration of half-maximal effect; nearly all actives have a fitted effect of over 55% in size
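Chicken DT40 Tdp1-/- cells complemented with human TDP1, screened without camptothecin (DMSO vehicle only), 400 cells/well. Compounds pin-transferred, cells incubated at 37 °C for at least 48 hr. Growth read as ATP-dependent luminescence (CellTiter-Glo, 30 min at RT).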
Gal4-VP16 FLuc = counter-screen for ROR gamma inhibitors: Gal4-VP16 reporter; Drosophila S2 Gal4-VP16 UAS-luciferase, luminescence, 20 h; Potency, µM (series often up to 53.6 µM), for the others: at the top dose activity, negative = inhibition, hits mostly inhibitors; actives 3.5% (n = 310,000);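 note: Gal4-VP16 expression switched on by copper sulfate through the metallothionein promoter; potency is the fitted concentration of half-maximal effect; nearly all actives have a fitted effect of over 50% in size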
DT40 TDP1 CPT = growth inhibition of DT40 Tdp1-/-;hTDP1 cells with camptothecin (screen for TDP1 inhibitors) | chicken DT40 Tdp1-/-;hTDP1 cells + 20 nM CPT, ATP luminescence, 48 h | Potency, µM (titrated, usually from 46.2 µM), inactives show top-dose activity change, negative = growth inhibition, hits mostly inhibitors | actives 12% (n = 420,000) | AID 686979; note: potency is the fitted concentration of half-maximal effect; nearly all actives have a fitted effect of over 55% in size
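Chicken DT40 Tdp1-/- cells stably complemented with human TDP1 were seeded at 400 cells/well in medium containing 20 nM camptothecin, exposed to pin-transferred compounds, and grown at 37 °C for at least 48 hr. Viability was read as ATP luminescence.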
* hit, by the source's call; i = inactive; ? = inconclusive; / = no result given. Hits are enriched below; roughly 21% of the tested compounds scored in any of these assays. Unless noted, calls come from the whole dose curve; as a rule, active = well fitted curve in the direction sought with a large enough effect; inconclusive = small, poorly fitted or top-dose-only effect, or another doubt; inactive = no such curve, though single readings can be large; an effect the other way counts as inactive or inconclusive. % is set by controls: 0 for no effect and ±100 for the full control effect.

SMILES	ELG1 DNA repair	RORgamma inh	IL-1B inflam inh	DT40 TDP1 no CPT	Gal4-VP16 FLuc	DT40 TDP1 CPT
COc1ccc(OC)c2nc3c(cc12)CCC3	-7%	16µM*	26	-1%	?	2%
O=C(COC(=O)Cc1ccc(Br)cc1)NCc1ccc2c(c1)OCO2	-1%	/	10	-25%	/	-9%
Cc1ccc(Cn2c(C(=O)O)c(CNCc3ccc(OC(C)C)cc3)c3ccc(C)cc32)cc1	/	/	/	?	/	16µM*
Cc1ccc(-c2nnc(Nc3cccc(O)c3)c3ccccc23)cc1S(=O)(=O)N1CCCCC1	/	/	/	-102%	/	18µM*
COC[C@H]1CCCN1c1ccc2c(c1)O[C@H](COCc1ccccc1)CN([C@H](C)c1ccccc1)S2(=O)=O	/	/	49	18µM*	/	?
CCC(=C(c1ccc(OC)cc1)c1ccc(OC)cc1)c1cn(CC(O)CN2CCN(C)CC2)c2ccccc12 (stereo not drawn)	?	?	-106*	13µM*	?	10µM*
O=C(NC(=S)NCc1ccccc1)c1ccc2c(c1)OCO2	?	7.9µM*	-20	-8%	11µM*	-2%
Cc1ccc(C)c(C(=O)COC(=O)c2ccc(C)c(S(=O)(=O)N3CCOCC3)c2)c1	?	/	2	?	/	?
COc1ccc(Br)cc1[C@@H]1Nc2ccc(C(=O)O)cc2[C@@H]2C=CC[C@@H]21	/	/	/	-5%	/	-5%
O=C(COC(=O)CNS(=O)(=O)c1ccccc1)Nc1ncc(Cl)cc1Cl	9%	/	-16	6.5µM*	/	6%
Cc1cc(C)cc(Oc2ccc(NC(=O)C3CC=CCC3C(=O)O)cc2)c1 (stereo not drawn)	-8%	41%	11	3.7µM*	-9%	-4%
O=C(Cc1ccc(Br)cc1)Nc1ccc(S(=O)(=O)N2CCCC2)cc1	?	?	/	/	-15%	/
Cn1c(Oc2ccc(F)cc2)nc2c1c(=O)n(Cc1ccccc1Cl)c(=O)n2C	/	/	/	12µM*	/	23µM*
O=C(COc1coc(CN2CCN(c3ccccc3)CC2)cc1=O)Nc1cccc(F)c1	1%	/	14	-21%	/	-23%
Cc1ccc(CN=C2NC(=O)C(CC(=O)NCCc3ccccc3)S2)cc1 (stereo not drawn)	-9%	7%	/	/	0%	/
COc1ccc(N=C2SC(CC(=O)Nc3ccccc3OC)C(=O)N2Cc2ccco2)cc1 (stereo not drawn)	?	?	-1	?	-18%	?
Cc1n[nH]c(C)c1N1C(=O)c2cccc3c(Br)ccc(c23)C1=O	?	29%	-107*	?	-9%	?
O=C(c1ccccc1)c1ccc(Cn2cc(-c3ccccc3)nn2)cc1	?	?	55	7.3µM*	10µM*	7.3µM*
CCC(=O)NC(Nc1nc(C)cs1)(C(=O)OC)C(F)(F)F (stereo not drawn)	-2%	3%	0	-4%	-5%	?
Cc1ccc(NC(=O)c2ccccc2-c2ccc(C(F)(F)F)cc2)cc1S(=O)(=O)N1CCOCC1	21µM*	41%	-19	15µM*	-8%	?
COc1ccc(OC)c(NC(=S)NCc2cccs2)c1	0%	14µM*	-13	-24%	?	-5%
CCOC(=O)C(=O)N(C)c1c(CC)nc2c(OCCC3CCCCC3)cccn12	/	/	-24	18µM*	/	?
